Earlier results on 21 compounds are cited in PubChem BioAssay AID977610.

In all, about 3,600 compounds went through this assay and about 3,600 (100%) were called active. The limit is not given here; nearly all actives have Ki up to about 18000 µM. So high a share suggests a set chosen from earlier hits. Some of the results follow. Square brackets hold non-standard residues; d marks the D form. Residues, ends and D or L forms follow the SMILES beside them. Peptide text beside a SMILES is read from it. Orn(CH(NH2)2) = NC(N)NCCC[C@H](N)C(=O)O

The data set can be described thus: PubChem AID 977610. Conditions: PDB protein-ligand complexes, literature Ki.

As usually defined, the Ki is a measure of affinity in units of concentration, obtained from inhibition or displacement. Take `C[C@@H](O)[C@H](N)C(=O)NS(=O)(=O)c1cccc(-c2ccc3[nH]ncc3c2)c1`: the Ki (protein: Threonine--tRNA ligase, cytoplasmic, PDB entry 4hwt) is 50 µM (active).
Turning to `Cc1cc(-c2nn(C(C)C)c3ncnc(N)c23)cc2ccc(OCc3ccccc3)nc12`, for the setting “protein: Mitogen-activated protein kinase 1 (Q103A, C164L mutant), Rat Erk2, PDB entry 4n4s”, the inhibitory constant (Ki) was 0.133 µM (active).
For `CC(=O)NCCCC[C@H](NC(=O)[C@H](CCCN=C(N)N)NC(=O)[C@H](Cc1cnc[nH]1)NC(=O)[C@@H](N)CCCN=C(N)N)C(=O)N[C@H](C(=O)O)C(C)C` (H-RHRK(Ac)V-OH), the inhibitory constant (Ki) (protein: Bromodomain-PHD Finger Module of Human Transcriptional Co-Activator CBP, PDB entry 4n3w) was 315 µM (active).
Consider `OC[C@@H]1[C@@H](O[C@@H]2O[C@H](CO)[C@@H](O)[C@H](O)[C@@H]2O)[C@H](O)[C@H](O)c2nccn21`, for which the Ki runs as follows: (protein: GH26 beta-mannanase CjMan26C from Cellvibrio japonicus, PDB entry 4cd5) 0.194 µM (active); (protein: GH113 beta-mannanase AaManA from Alicyclobacillus acidocaldarius, PDB entry 4cd8) 1300 µM (active).
Take `COc1ccc([C@H]2[C@H](O)[C@H](O)[C@H](C)N2C)cc1`: the inhibition constant (Ki) (protein: alpha-L-fucosidase, PDB entry 4jfs) was 5.4 µM (active).
On to `COc1ccc([C@@H]2N[C@@H](C)[C@@H](O)[C@H]2O)cc1`, for which, under “protein: alpha-L-fucosidase, PDB entry 4jft”, the Ki was 3.5 µM (active).
For `NC(N=O)NCC[C@H](N)C(=O)O` (some centres not stated), for the setting “protein: Arginase, PDB entry 4iu1”, the inhibition constant Ki is 50 µM (active).
As for `CNC(=O)CC[C@H](C[C@H](N)C(=O)O)C(=O)O`, for the setting “protein: Glutamate receptor ionotropic, kainate 3 GluK3 LBD, PDB entry 4nwd”, the inhibitory constant (Ki) is 3.96 µM (active).
Turning to `COC(=O)CC[C@H](C[C@H](N)C(=O)O)C(=O)O`, where the note is “protein: Glutamate receptor ionotropic, kainate 3 GluK3 LBD, PDB entry 4nwc”, the Ki is 1.74 µM (active).
On to `CCCCCCCCCCCCCCCCCCCC(=O)NCCO`, for which the inhibitory constant (Ki) (protein: FATTY ACID-BINDING PROTEIN, EPIDERMAL, PDB entry 4azp) was 1.26 µM (active).
Turning to `CCC(CC)[C@H](NC(C)=O)[C@@H]1[C@H](O)[C@@H](C(=O)O)C[C@H]1NC(N)N`, the Ki (protein: Human Sialidase Neu2, PDB entry 2f10) was 330 µM (active).
`CC(=O)c1ccc2c(c1)OCCO2`: the Ki (protein: PDE10A2, PDB entry 4lm3) was 1200 µM (active).
For `OCc1ccc2c(c1)OCCO2`, where the note is “protein: PDE10A2, PDB entry 4lm2”, the Ki is 940 µM (active).
As to `CCCCCCCC/C=C\CCCCCCC[C@H](O)c1nnc(-c2ccccn2)o1`, the inhibition constant (Ki) (protein: Humanized Variant of Fatty Acid Amide Hydrolase (L192F, F194Y, A377T, S435N, I491V, V495M), PDB entry 3k84) is 0.003 µM (active).
Consider `Cc1ccnc(N)c1[N+](=O)[O-]`, for which the Ki (protein: PDE10A2, PDB entry 4mrz) was 300 µM (active).
As to `O=C(O)C(O)C(=O)O`, the Ki (protein: Mandelate racemase, PDB entry 4m6u) was 1800 µM (active).
As to `Nc1c(CC(=O)O)cccc1C(=O)c1ccc(Br)cc1`, for the setting “protein: E. coli sliding clamp, DNA polymerase III subunit beta, PDB entry 4mjq”, the inhibition constant Ki is 193 µM (active).
As to `C[C@H](NC(=O)[C@H](C)NC(=O)[C@H](Cc1ccccc1)NC(=O)[C@H](CO)NC(=O)[C@H](CCCNC(N)N)NC(=O)[C@@H]1CCCN1)C(=O)O` (H-P[Orn(CH(NH2)2)]SFAA-OH), for the setting “protein: LSD1-CoREST complex, PDB entry 3zn0”, the inhibition constant Ki was 10.7 µM (active).
With `CC(C)[C@H](NC(=O)[C@H](C)NC(=O)[C@H](Cc1ccccc1)NC(=O)[C@H](CO)NC(=O)[C@H](CCCNC(N)N)NC(=O)[C@@H]1CCCN1)C(=O)O` (H-P[Orn(CH(NH2)2)]SFAV-OH), the Ki (protein: LSD1-CoREST complex, PDB entry 3zmz) is 18 µM (active).
For `CC(C)C[C@H](NC(=O)[C@H](Cc1ccccc1)NC(=O)[C@H](CO)NC(=O)[C@H](CCCNC(N)N)NC(=O)[C@@H]1CCCN1)C(=O)N[C@H](C(=O)O)C(C)C` (H-P[Orn(CH(NH2)2)]SFLV-OH), the inhibition constant Ki (protein: LSD1-CoREST complex, PDB entry 3zmt) is 28.4 µM (active).
Regarding `CC(C)C[C@H](NC(=O)[C@H](CCCNC(N)N)NC(=O)[C@@H]1CCCN1)C(=O)N[C@@H](Cc1ccc(O)cc1)C(=O)N[C@@H](CC(C)C)C(=O)N[C@H](C(=O)O)C(C)C` (H-P[Orn(CH(NH2)2)]LYLV-OH), under “protein: LSD1-CoREST complex, PDB entry 3zn1”, the Ki was 29.1 µM (active).
